Assay results published in PubChem BioAssay (Tox21).
Records with an inconclusive call do not appear. Active and inactive are the calls of the source. Unless noted, calls follow the shape of the dose curve; as a rule, active = well fitted curve in the direction sought with a large enough effect in the repeat runs; inconclusive = weak or mixed curves; inactive = no such curve, though single readings can be large; an effect the other way counts as inactive or inconclusive.

Assays:
[1] = qHTS assay to identify small molecule antagonists of the estrogen related receptor (ERR) signaling pathway from Tox21 library - cell viability counter screen (AID 1224834); also: nearly all actives have a fitted effect of over 30% in size
How it was run: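 Cytotoxicity of test substances is gauged in the same ERR cells used for the antagonist screen, after 17.5 h of compound treatment at 37 C, by CellTiter-Fluor fluorescence measured after 30 min.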

[2] = biological target: Luciferin 4-monooxygenase (Photinus pyralis) (UniProt P08659); experiment: qHTS assay to identify small molecule inhibitors of firefly luciferase (AID 1224835); also: series mostly up to about 120 µM; nearly all actives have a fitted effect of over 25% in size
How it was run: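 Inhibition of purified Photinus luciferase is measured by luminescence. Substrate levels (D-luciferin, ATP) sit at their KM values. Each compound is tested in a concentration series.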

[3] = qHTS assay to identify small molecule agonists of the constitutive androstane receptor (CAR) signaling pathway - cell viability counter screen (AID 1224836); also: series mostly up to about 92 µM; nearly all actives have a fitted effect of over 45% in size
How it was run: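 23 h treatment, 37 C, 5% CO2. Cell line: HepG2 stably expressing hCAR with a CYP2B6-2.2kb construct. Co-treatment: PK11195, 0.75 uM final. Read-out: CellTiter-Fluor fluorescence intensity.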

[4] = qHTS assay to identify small molecule antagonists of the constitutive androstane receptor (CAR) signaling pathway - cell viability counter screen (AID 1224837); also: series mostly up to about 92 µM; nearly all actives have a fitted effect of over 45% in size
How it was run: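 Multiplexed cytotoxicity read-out for the CAR antagonist screen: double-stable HepG2-CYP2B6-hCAR cells co-treated with 50 nM CITCO (final) and compound over 15 concentrations, incubated 23 hr, then assessed by CellTiter-Fluor fluorescence.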

[5] = biological target: Nuclear receptor subfamily 1 group I member 3 (Homo sapiens) (UniProt Q14994); experiment: qHTS assay to identify small molecule antagonists of the constitutive androstane receptor (CAR) signaling pathway (AID 1224838); also: nearly all actives have a fitted effect of over 40% in size
How it was run: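 Compounds were titrated across 15 concentrations onto HepG2 cells double-stably expressing hCAR and a CYP2B6-2.2kb reporter, together with 50 nM CITCO (final). After 24 h at 37 C, luciferase activity was measured by luminescence.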

[6] = biological target: Nuclear receptor subfamily 1 group I member 3 (Homo sapiens) (UniProt Q14994); experiment: qHTS assay to identify small molecule agonists of the constitutive androstane receptor (CAR) signaling pathway (AID 1224839);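 also: HepG2 cells stably carrying human CAR and a CYP2B6 luciferase reporter; series mostly up to about 92 µM; nearly all actives have a fitted effect of over 15% in size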
How it was run: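 Compounds tested at 15 concentrations on HepG2 cells stably harbouring hCAR and CYP2B6-2.2kb reporter constructs, co-treated with PK11195 (0.75 uM final), 24 h at 37 C; luminescent reporter signal quantified.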

[7] = qHTS assay to identify small molecule antagonists of the estrogen related receptor signaling pathway with the pleiotropic PPARgamma coactivator (PGC) from Tox21 10K library - cell viability counter screen (AID 1224840; active = well fitted cell-killing curve with a large enough effect in the repeat runs, not every such curve was filed as active; also: nearly all actives have a fitted effect of over 40% in size)
How it was run: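 Step one, plate 2,000 PGC/ERR cells per well; step two, incubate 6 h at 37 C/5% CO2; step three, pin-transfer compounds; step four, incubate 17.5 h; step five, add CellTiter-Fluor and read fluorescence after 30 min.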

[8] = qHTS assay to identify small molecule agonists of the estrogen related receptor signaling pathway with the pleiotropic PPARgamma coactivator (PGC) (AID 1224823)
How it was run: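 Steps: plate PGC/ERR cells at 2,000 cells/well; incubate 6 h, 37 C/5% CO2; pin-transfer compounds (DMSO); incubate 18 h, 37 C; add One-Glo; 30 min RT; read luminescence.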

[9] = qHTS assay to identify small molecule antagonists of the estrogen related receptor signaling pathway with the pleiotropic PPARgamma coactivator (PGC) from Tox21 10K library (AID 1224841; call rule not given here; also: series mostly up to about 92 µM; actives are mostly falling curves and most rising ones were filed inactive; nearly all actives have a fitted effect of over 50% in size)
How it was run: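 Antagonism in this quantitative HTS is taken from loss of luciferase signal in PGC/ERR cells. Cells (2,000/well) are treated with compounds in DMSO after a 6 h settling period and read by One-Glo luminescence after 18 h.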

[10] = qHTS assay to identify small molecule agonists of the estrogen related receptor signaling pathway with the pleiotropic PPARgamma coactivator (PGC) from Tox21 10K library (AID 1224842); also: nearly all actives have a fitted effect of over 15% in size
How it was run: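 Luminescence from One-Glo (30 min, room temperature) measured after PGC/ERR cells had 18 h at 37 C with pinned compound (23 nL in DMSO). Cells had been seeded at 2,000 per well and pre-incubated 6 h.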

Measured: Potency

Luciferin 4-monooxygenase (Photinus pyralis), sequence (P08659 whole entry, looked up): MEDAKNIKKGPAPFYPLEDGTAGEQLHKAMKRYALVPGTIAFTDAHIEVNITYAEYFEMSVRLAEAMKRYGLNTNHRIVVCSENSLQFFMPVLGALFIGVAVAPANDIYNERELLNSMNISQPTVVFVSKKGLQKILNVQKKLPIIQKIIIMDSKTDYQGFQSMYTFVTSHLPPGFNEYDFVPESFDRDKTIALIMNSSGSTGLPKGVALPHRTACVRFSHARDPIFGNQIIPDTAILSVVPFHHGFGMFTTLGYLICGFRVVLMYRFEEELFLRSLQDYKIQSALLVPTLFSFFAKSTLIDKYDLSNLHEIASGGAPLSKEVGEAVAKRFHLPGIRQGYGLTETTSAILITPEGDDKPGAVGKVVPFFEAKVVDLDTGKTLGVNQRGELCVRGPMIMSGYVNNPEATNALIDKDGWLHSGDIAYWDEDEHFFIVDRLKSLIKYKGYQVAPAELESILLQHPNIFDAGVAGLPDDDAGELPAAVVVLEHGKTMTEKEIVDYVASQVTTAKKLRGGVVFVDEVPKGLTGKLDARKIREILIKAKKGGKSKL
Nuclear receptor subfamily 1 group I member 3 (Homo sapiens), sequence (Q14994 whole entry, looked up): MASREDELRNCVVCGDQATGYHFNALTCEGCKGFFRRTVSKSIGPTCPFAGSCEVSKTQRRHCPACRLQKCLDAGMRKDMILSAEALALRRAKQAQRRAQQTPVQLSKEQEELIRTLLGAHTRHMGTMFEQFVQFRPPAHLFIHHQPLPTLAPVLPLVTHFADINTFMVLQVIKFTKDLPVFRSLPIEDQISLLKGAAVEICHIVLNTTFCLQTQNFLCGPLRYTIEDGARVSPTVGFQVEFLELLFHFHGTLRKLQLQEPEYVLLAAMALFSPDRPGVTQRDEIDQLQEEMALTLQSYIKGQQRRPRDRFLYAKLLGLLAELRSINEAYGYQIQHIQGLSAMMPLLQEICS

CCN1CCCC1CNC(=O)C(O)(c1ccccc1)c1ccccc1 (configuration not stated)
not listed: [8] | [9] | [10]
inactive: all other assays above

CC[C@@H](CO)NC(=O)[C@@H]1C=C2c3cccc4c3c(cn4C)C[C@H]2N(C)C1
inactive: all assays above

CC[C@H](N)c1ccccc1
not listed: [8] | [9] | [10]
inactive: all other assays above

CC1N=C(N)OC1c1ccccc1 (configuration not stated)
inactive: [1] | [2] | [3] | [4] | [5] | [6]

Cc1ccc(S(=O)(=O)N[C@@H](CCCCN)C(=O)CCl)cc1
inactive: all assays above

ClCCCCCCCl
not listed: [8] | [9] | [10]
inactive: all other assays above

CCCCCCCCBr
not listed: [8] | [9] | [10]
inactive: all other assays above

CCCCCCCC(=O)Cl
inactive: [1] | [2] | [3] | [4] | [5] | [6]

Cc1cc(OC(=O)N(C)C)nn1C(=O)N(C)C
inactive: [1] | [2] | [3] | [4] | [5] | [6]

CC(C)(C)C(=O)Cl
inactive: [1] | [2] | [3] | [4] | [5] | [6]

CC[C@@H](CO)NC(=O)[C@@H]1C=C2c3cccc4[nH]cc(c34)C[C@H]2N(C)C1
not listed: [5] | [6]
inactive: all other assays above

Cn1c(CCCC(=O)O)nc2cc(N(CCCl)CCCl)ccc21
not listed: [5]
inactive: all other assays above

CCNc1nc(NCC)nc(SC)n1
not listed: [8] | [9] | [10]
inactive: all other assays above

N=C(N)[Se]
inactive: [1] | [2] | [3] | [4] | [5] | [6]

CC(C)NCC(O)c1ccc([N+](=O)[O-])cc1 (configuration not stated)
not listed: [8] | [9] | [10]
inactive: all other assays above

C[C@H](N)C(=O)c1ccccc1
inactive: [1] | [2] | [3] | [4] | [5] | [6]

CCc1ccc(C2CCNCC2)cc1
inactive: [1] | [2] | [3]

O=C1CC(=O)NC(=O)N1
not listed: [8] | [9] | [10]
inactive: all other assays above

OCC(Cl)CCl (configuration not stated)
inactive: [1] | [2] | [3] | [4]

CCCN1CCC[C@@H]2Cc3nc(N)ncc3C[C@H]21
inactive: all assays above

O=C1CCCCC1Cl (configuration not stated)
inactive: [1] | [2] | [3] | [4]

[O-][Br+2]([O-])O
not listed: [8] | [9] | [10]
inactive: all other assays above

O=C/C=C/c1ccco1
not listed: [8] | [9] | [10]
inactive: all other assays above

C=C(C)[C@H]1CN[C@H](C(=O)O)[C@H]1CC(=O)O
not listed: [8] | [9] | [10]
inactive: all other assays above

C=C(Cl)CCl
inactive: [1] | [2] | [3] | [4]

O=c1[nH]oc2c1CCNC2
inactive: [8] | [1] | [2] | [4] | [9] | [10]

C=CC=O
not listed: [8] | [9] | [10]
inactive: all other assays above

ClC1=C(Cl)C2(Cl)C(CBr)CC1(Cl)C2(Cl)Cl (configuration not stated)
inactive: [1] | [2]

CCCN1CCC[C@@H]2Cc3[nH]ncc3C[C@H]21
not listed: [7]
inactive: all other assays above

O=c1[nH]c2ccccc2n1C1CCNCC1
inactive: [1] | [2] | [3] | [4] | [5] | [6]

N[C@@H]1C[C@H]1c1ccccc1
inactive: [1] | [2] | [3] | [4]
